Data taken from PubChem BioAssay AID504832 (National Center for Advancing Translational Sciences (NCATS), 2011).
About 18,000 (5.8%) of roughly 310,000 compounds were called active. A call without a number means that no potency is given here. Roughly 22% stayed inconclusive and do not appear here. This is one part of a sample in which actives are shown more often than they occur. Unmarked numbers belong to inactive results. Calls come from the whole dose curve; as a rule, active = well fitted inhibition curve with a large enough effect; inconclusive = small, poorly fitted or top-dose-only effect, or another doubt; inactive = no such curve, though single readings can be large or run the other way.

Test: Primary qHTS for delayed death inhibitors of the malarial parasite plastid, 48 hour incubation
Settings: P. falciparum luciferase growth in erythrocytes; series mostly up to 28.7 µM
Summary of the method: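 Read-out is firefly luciferase luminescence from an integrated reporter in P. falciparum, so falling signal marks reduced parasite growth. Infected erythrocytes were at 2% hematocrit and 0.1% parasitemia (final) in Albumax-supplemented RPMI 1640.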
Potency is the fitted concentration of half-maximal effect.

Structure (SMILES)	Potency	activity change, negative = inhibition
CCN1C(=O)[C@H]2[C@@H](c3ccc(-c4ccc(F)cc4)cc3)N[C@@](Cc3ccccc3)(C(=O)OC)[C@H]2C1=O	4.65 µM (active)	–
COc1ccc(CCNC(=S)N2CCN(S(=O)(=O)c3ccc(Cl)cc3)CC2)cc1	inactive	–
Cc1nc(Cl)cc(N/N=C/c2ccccc2)n1	inactive	–
CC(C)(C)C(=O)Nc1ccc(-c2cn3cccnc3n2)cc1	inactive	–
Clc1nc(NC2CCCC2)nc(N2CCOCC2)n1	inactive	–
CCOc1ccccc1C(=O)NCCCn1ccnc1	inactive	–
NC(=O)c1ccccc1NC(=O)c1ccccc1F	inactive	–
COc1ccc(S(=O)(=O)N2CCCCCC2)cc1C(=O)N(C)Cc1cccc(OC)c1OC	13.1 µM (active)	–
CN1CCN(CCNC(=O)Nc2ccccc2[N+](=O)[O-])CC1	–	-5.7% [at 0.00184 µM]
O=S(=O)(NCCc1ccc(Cl)cc1)c1cccs1	inactive	–
CC1(C)Cc2c(cnn2-c2cccc(F)c2)C(NC(=O)c2cc[n+]([O-])cc2)C1 (stereo not given)	inactive	–
O=C(CCN1C(=O)C2CCCCC2C1=O)Nc1ccc(OC(F)F)cc1 (stereo not given)	inactive	–
O=C(CSc1nnc(-c2cccs2)n1Cc1ccccc1)N1CCc2ccccc2C1	6.57 µM (active)	–
C=CCNc1scc(-c2ccccc2)[n+]1CC=C	4.15 µM (active)	–
Oc1ccc2ccccc2c1C=Nc1ccccc1	inactive	–
CC(=O)NC(CC(=O)Nc1nc(-c2ccccc2)c(C(C)=O)s1)c1ccccc1 (stereo not given)	inactive	–
Cc1c(C(=O)N2CCCC2)c(S(=O)(=O)NCC(C)c2ccccc2)c(C)n1C (stereo not given)	inactive	–
CC(C)(CNC(=O)CNC(=O)C1CCCCC1)N1CCOCC1	inactive	–
Cc1ccc(S(=O)(=O)NCCC(=O)Nc2cccc(S(N)(=O)=O)c2)cc1C	inactive	–
Cc1nn(-c2ccccc2)c(C)c1NC(=O)COc1ccc(Cl)cc1Cl	inactive	–
N#CC(C#N)=CN=c1ccn(Cc2ccc(Cl)cc2Cl)cc1	2.94 µM (active)	–
COc1ccc(CCN2C(=O)c3[nH]nc(-c4ccccc4O)c3C2c2ccc(C)cc2)cc1OC (stereo not given)	9.28 µM (active)	–
COc1cccc2sc(N(CCCN(C)C)C(=O)C(c3ccccc3)c3ccccc3)nc12	13.1 µM (active)	–
COc1ccc(CN2C(=O)CN=C2Nc2ccc(C)cc2C)cc1	inactive	–
C#CCOCCOCCOCCNc1nc(N2CCN(C(=O)[C@H](CCC(=O)O)n3cc(C(N)CO)nn3)CC2)nc(N2CCN(C(=O)[C@H](CCCCN)n3cc(C(N)CC(C)C)nn3)CC2)n1 (stereo not given in full)	inactive	–

Structure (SMILES)	Potency	activity change, negative = inhibition
O=C(NCc1ccccc1Cl)C1CCN(c2ncnc3c2nc2n3CCCCC2)CC1	inactive	–
CCN1C(=O)[C@H]2[C@@H](c3ccc(SC4CCCCC4)c(OC)c3)N[C@@](Cc3ccccc3)(C(=O)OC)[C@H]2C1=O	2.08 µM (active)	–
CCN(CC)P(=O)(Oc1cccc(C)c1)N(CC)CC	inactive	–
Cc1cccc2sc(N(CCCN(C)C)C(=O)CCS(=O)(=O)c3ccccc3)nc12	inactive	–
N#CCCN(C(=O)COC(=O)c1ccc(S(=O)(=O)N2CCCCCC2)cc1)c1ccccc1	inactive	–
CCCOc1ccc(NC(=O)C2CCCNC2=O)cc1 (stereo not given)	inactive	–
CN(C)CCSc1nc(N)c2c3c(sc2n1)COC(C)(C)C3	inactive	–
CCOC(=O)c1c(NC(=S)NC(=O)c2ccco2)sc2c1CCCC2	inactive	–
COc1ccccc1N1CCN(Cc2cc(OC)c3c(c2)OCO3)CC1	inactive	–
CCOc1ccccc1NS(=O)(=O)c1c[nH]c(C(=O)OC)c1	inactive	–
Cn1c(C(=O)NCCCN2CCN(c3cccc(Cl)c3)CC2)cc2c(=O)n(C)c3ccccc3c21	inactive	–
COC(=O)c1ccc(CSc2ccc3nnc(-c4ccccc4)n3n2)o1	10.4 µM (active)	–
Cc1ccc(S(=O)(=O)Nc2nc(C)cc(N/N=C/c3ccc(O)cc3)n2)cc1	inactive	–
CC1C(=O)N(Cc2ccccc2)c2ccccc2N1C(=O)c1ccccc1 (stereo not given)	inactive	–
O=C(CCC(=O)c1ccccc1)NCc1cccc(C(F)(F)F)c1	inactive	–
CCNS(=O)(=O)c1ccc(CCC(=O)N2CCN(c3cc(Cl)ccc3C)CC2)cc1	inactive	–
CC(C)c1ccc(NC(=O)COC(=O)c2ccc(CN3CCCC3=O)cc2)cc1	inactive	–
Cc1ccc(NC(=O)CN(C)C(=O)Cn2nnc(-c3ccccc3)n2)cc1	inactive	–
CN(C)S(=O)(=O)c1ccc(C(=O)NCCN=C2NS(=O)(=O)c3ccccc32)cc1	inactive	–
COc1cc(NC(=O)N2CCOCC2)cc(OC)c1	inactive	–
CCN(CC)c1ccc(NC(=O)CN2C(=O)NC3(CCc4ccccc43)C2=O)cc1 (stereo not given)	inactive	–
O=C(CN(C(=O)c1nsc(Cl)c1Cl)c1cccc(F)c1)NC1CCCC1	inactive	–
COc1ccc(N(CC(=O)Nc2ccc(F)c(F)c2)S(=O)(=O)c2c(C)[nH]c(=O)[nH]c2=O)cc1	inactive	–
C=C(C)COc1ccc(-c2n[nH]c(C)c2-c2ccccc2OC)c(O)c1	8.28 µM (active)	–
COc1ccc(NC(=O)c2nc(-n3nc(C)cc3C)ccc2Cl)cc1Cl	inactive	–

Structure (SMILES)	Potency	activity change, negative = inhibition
COc1ccc(N=Nc2c(-c3ccc(OC)cc3)[nH]oc2=O)cc1	inactive	–
O=C(CCC1CCCN(C(=O)c2ccc(F)c(F)c2)C1)N1CCN(c2ccccn2)CC1 (stereo not given)	inactive	–
O=C(CN1C(=O)COc2ccccc21)NCCN1CCc2ccccc2C1	inactive	–
C/C(=N/OC(=O)c1ccc(Br)cc1)c1ccc(C)cc1	inactive	–
Cn1nc([N+](=O)[O-])nc1Sc1ccc(C(C)(C)C)cc1	13.1 µM (active)	–
COc1ccc(C[C@H](C(=O)O)N2C(=O)c3ccc(C(=O)O)cc3C2=O)cc1	inactive	–
CCC(c1nnc(SCC(=O)NNC(=O)c2ccccc2)n1Cc1ccccc1)N(C)C (stereo not given)	inactive	–
COc1ccc(C(=O)Nc2cccnc2)cc1C(=O)Nc1cccnc1	inactive	–
O=C(NC1CCCCCC1)C1CCN(C(=O)c2ccc(Cl)cc2)CC1	inactive	–
C#CCOCCOCCOCCNc1nc(N2CCN(C(=O)[C@H](CCC(=O)O)n3cc(C(N)CO)nn3)CC2)nc(N2CCN(C(=O)[C@H](Cc3ccc(O)cc3)n3cc(C(N)[C@H](C)CC)nn3)CC2)n1 (stereo not given in full)	inactive	–
CC(=O)Nc1ccc(NC(=O)[C@@H](NC(=O)c2cccc(C)c2)C(C)C)cc1	inactive	–
O=C(CSc1ccc2nnc(-c3ccccc3)n2n1)N1CCCc2ccccc21	13.1 µM (active)	–
C=CCn1c(SCC(=O)NC(=O)Cc2ccccc2)nc2ccccc2c1=O	inactive	–
Cc1ccc(C(=O)Nc2ncccc2C)cc1S(=O)(=O)N1CCOCC1	inactive	–
COc1ccc(-c2nnc(SC(C)C(=O)NC3CC3)o2)cc1 (stereo not given)	10.4 µM (active)	–
COc1ccc(C2(C)NC(=O)N(CC(=O)c3ccc4c(c3)OCO4)C2=O)cc1 (stereo not given)	inactive	–
CCOc1ccc(NC(=O)C2CCCN(C(=O)Nc3ccccc3)C2)cc1 (stereo not given)	inactive	–
CC(OC(=O)CN1C(=O)c2ccccc2C1=O)C(=O)c1ccccc1 (stereo not given)	inactive	–
Cc1cccc(NC(=O)c2nc[nH]c2C(=O)NCC(=O)OCc2ccccc2)c1	inactive	–
O=c1ccc(S(=O)(=O)N2CCCC2)cn1Cc1nc(-c2ccccc2)no1	inactive	–
COC(=O)c1ccccc1NC(=O)Cn1nc(C(F)(F)F)c2c1CCC2	inactive	–
O=C(O)c1ccc(N/N=C/c2cn(-c3ccccc3)nc2-c2cccs2)cc1	0.828 µM (active)	–
CC(=O)c1ccc(N2Cc3ccccc3C2)cc1	inactive	–
COC(=O)C1=C(c2ccc(-c3ccccc3)c(F)c2)C[C@@H]2CC[C@H]1N2C(=O)NCc1ccc(F)cc1	13.1 µM (active)	–
CCOc1cccc(NC(=O)C2CCCN(S(=O)(=O)c3ccc(OC)cc3)C2)c1 (stereo not given)	4.65 µM (active)	–

Structure (SMILES)	Potency	activity change, negative = inhibition
COc1cccc(NC(=O)COC(=O)/C=C/c2ccco2)c1	inactive	–
O=C(NCCCN1CCOCC1)C1CCCN(S(=O)(=O)N2CCCCC2)C1 (stereo not given)	inactive	–
COc1ccc(OC)c(NC(=O)CSc2nc3cccnc3n2C)c1	inactive	–
COc1ccc(C(CCNCc2ccccc2F)c2ccc(F)cc2)cc1 (stereo not given)	7.38 µM (active)	–
CCOc1cc(C(=S)N2CCOCC2)ccc1OS(=O)(=O)c1ccc(Br)cc1	inactive	–
COc1ccc([N+](=O)[O-])cc1NCC(=O)c1ccc(C)cc1	inactive	–
CC(NC(=O)c1cc(=O)[nH]c2ccccc12)c1ccc(F)cc1F (stereo not given)	inactive	–
COc1cc(/C=N/Nc2nc3ccccc3s2)ccc1O	inactive	–
CCn1c(SCC(=O)NC2CC2)nnc1-c1ccccc1OC	inactive	–
Cc1ccc(NC(=O)CN2CCc3ccccc3C2)cc1C	inactive	–
COC(=O)c1nc2n(n1)C(c1ccc([N+](=O)[O-])cc1)C(C(=O)Nc1ccc(Cl)cc1)=C(C)N2 (stereo not given)	1.65 µM (active)	–
O=C(NCCSCc1ccccc1)c1ccc(Cl)c(S(=O)(=O)N2CCOCC2)c1	10.4 µM (active)	–
C#CCOCCOCCOCCNc1nc(N2CCN(C(=O)[C@H](C(C)C)n3cc(CCO)nn3)CC2)nc(N2CCN(C(=O)[C@H]([C@@H](C)CC)n3cc(CCCN=C(N)N)nn3)CC2)n1	inactive	–
CCOC(=O)Cn1c(O)c(N=NC(=O)CNC(=O)Cc2ccccc2)c2ccccc21	inactive	–
S=c1[nH]ccn1-c1ccc(Cl)cc1	inactive	–
COC(=O)C1(C)NC(c2ccccc2OC)C2C(=O)N(c3ccccc3)C(=O)C21 (stereo not given)	inactive	–
CN(CC(=O)Nc1ccc(Cl)cc1)CC(=O)Nc1cccc2ccccc12	inactive	–
CCN1CCN(c2ccc([N+](=O)[O-])cc2C#N)CC1	4.15 µM (active)	–
Cc1ccc(NC(=O)Nc2ccccc2)c(Br)c1	inactive	–
CN1CCN(C(c2cc3cc4c(cc3[nH]c2=O)OCCO4)c2nnnn2C2CCCC2)CC1 (stereo not given)	inactive	–
COCc1c(C(=O)N/N=C(\C)c2ccncc2)nnn1-c1nonc1N	inactive	–
CCN1CCN(c2nc(Nc3cc(OC)ccc3OC)nc(Nc3cc(OC)ccc3OC)n2)CC1	9.28 µM (active)	–
COCCNC(=O)C(c1ccc(C)o1)N(Cc1ccccc1)C(=O)Cn1nnc2ccccc21 (stereo not given)	inactive	–
Cc1ccc(CN2CCN(Cc3cn(C)nc3-c3ccccc3)CC2CCO)o1 (stereo not given)	inactive	–
CC(OC(=O)CN1C(=O)C2CCCCC2C1=O)C(=O)Nc1ncc(Cl)cc1Cl (stereo not given)	inactive	–
